The target in experiment [1] is Cellular tumor antigen p53 (Homo sapiens) (UniProt P04637). In words: TOX21_p53_BLA_p2_ratio: Tox21 HCT-116 p53 Agonism Beta-lactamase Assay, Ratio, Phase 2 (AID 2283592). An outline of the steps: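 Ratio endpoint: beta-lactamase cleavage of CCF4-AM, blue (460 nm) over green (530 nm). HCT116 reporter line; 16 h treatment, 37C; substrate 2 h RT.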
Experiment [2] can be described thus: TOX21_p53_BLA_p3_viability: Viability Assessment in the Tox21 HCT-116 p53 Agonism Beta-lactamase Assay, Phase 3 (AID 2283593).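 Further: cells exposed to compound for 16 h before reading.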 An outline of the steps:
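HCT116 cells, 4000/well, dosed 5 h after plating by pin transfer (217-fold dilution from DMSO stock) and incubated 16 h at 37C, 5% CO2. Viability read as ATP luminescence with CellTiter-Glo after 30 min at room temperature.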

Experiment [3] has as its target Cellular tumor antigen p53 (Homo sapiens) (UniProt P04637). Description: TOX21_p53_BLA_p3_ratio: Tox21 HCT-116 p53 Agonism Beta-lactamase Assay, Ratio, Phase 3 (AID 2283596). An outline of the steps: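 Cells were seeded at 4000/well, rested 5 h at 37C, then dosed with DMSO compound solutions (217-fold dilution) for 16 h. CCF4-AM substrate was loaded for 2 h at room temperature, and the 460/530 nm emission ratio was fitted for gain of signal versus DMSO.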

The nature of experiment [4]: TOX21_p53_BLA_p4_viability: Viability Assessment in the Tox21 HCT-116 p53 Agonism Beta-lactamase Assay, Phase 4 (AID 2283597).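 Further: hits lower the luminescence signal meaning cytotoxicity.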 An outline of the steps:
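Cytotoxicity was inferred from loss of CellTiter-Glo luminescence. HCT116 cells had been dosed with compounds after 5 h plating, incubated 16 h at 37C and 5% CO2, and exposed to the CCF4-AM substrate for 2 h.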

Experiment [5] deals with Cellular tumor antigen p53 (Homo sapiens) (UniProt P04637). Description: TOX21_p53_BLA_p5_ratio: Tox21 HCT-116 p53 Agonism Beta-lactamase Assay, Ratio, Phase 5 (AID 2283599). An outline of the steps:
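HCT-116 p53-bla cells (4000/well) plated 5 h, dosed with compound (217-fold DMSO dilution) for 16 h at 37 C; CCF4-AM substrate 2 h at room temperature. Activity is the 460/530 nm emission ratio (405 nm excitation), fitted in gain-of-signal direction versus DMSO.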

Experiment [6] can be described thus: TOX21_p53_BLA_p5_viability: Viability Assessment in the Tox21 HCT-116 p53 Agonism Beta-lactamase Assay, Phase 5 (AID 2283600). An outline of the steps:
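Luciferase-coupled ATP quantitation of cells treated for 16 h (37C, 5% CO2) with test chemicals delivered in DMSO via a 217-fold dilution; 4000 cells/well; reagent incubated 30 min at room temperature before luminescence reading.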

The target of experiment [7] is Cellular tumor antigen p53 (Homo sapiens) (UniProt P04637). Description: TOX21_p53_BLA_p4_ratio: Tox21 HCT-116 p53 Agonism Beta-lactamase Assay, Ratio, Phase 4 (AID 2283601). An outline of the steps:
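HCT-116 p53 beta-lactamase reporter cells (4000/well) preincubated 5 h, then compound (217-fold dilution of DMSO stock) for 16 h at 37C. CCF4-AM substrate added 2 h at room temperature; 460/530 nm emission ratio fitted upward versus DMSO.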

Molecules are shown by their SMILES. Inconclusive results are not listed. Active and inactive are the calls of the source. How the source made its calls: active means hit-call score of the fitted dose curve at least 0.9, where 1 is the maximum; inconclusive means response in the unintended direction; inactive means score below 0.9.

Sequence of Cellular tumor antigen p53 (Homo sapiens) (P04637 whole entry, looked up): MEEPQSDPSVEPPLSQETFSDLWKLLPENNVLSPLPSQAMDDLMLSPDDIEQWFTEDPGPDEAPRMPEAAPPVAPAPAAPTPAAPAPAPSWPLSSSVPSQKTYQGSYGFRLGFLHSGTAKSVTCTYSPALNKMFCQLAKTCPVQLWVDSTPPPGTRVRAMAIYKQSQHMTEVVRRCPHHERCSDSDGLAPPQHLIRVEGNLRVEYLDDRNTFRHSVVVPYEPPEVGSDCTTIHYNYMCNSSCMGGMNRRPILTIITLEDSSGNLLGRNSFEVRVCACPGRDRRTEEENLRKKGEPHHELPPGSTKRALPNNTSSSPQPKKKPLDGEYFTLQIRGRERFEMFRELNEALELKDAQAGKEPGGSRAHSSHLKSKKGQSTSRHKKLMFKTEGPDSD

Consider `Cc1cn([C@H]2C[C@H](O)[C@@H](CO)O2)c(=O)[nH]c1=O`, for which the result in experiment [1], in experiment [2], in experiment [3], in experiment [4], in experiment [5] and in experiment [6] was inactive. In experiment [7], the result was inactive.
As for `O=C(O)Cc1ccccc1Oc1ccc(Cl)cc1Cl`, the result in experiment [1], in experiment [2], in experiment [3], in experiment [4], in experiment [5] and in experiment [6] was inactive. The result in experiment [7] was inactive.
For the molecule `CC(C)(C)S`, the result in experiment [1], in experiment [2], in experiment [3], in experiment [4], in experiment [5] and in experiment [6] was inactive. Besides, the outcome in experiment [7] was inactive.
Consider `C[C@@H]1O[C@@H]1P(=O)(O)O`, for which the outcome in experiment [1], in experiment [2], in experiment [3], in experiment [4], in experiment [5] and in experiment [6] was inactive. In experiment [7], the outcome was inactive.
As to `CC12CCC(CC1=O)C2(C)C` (stereo not given), the outcome in experiment [1], in experiment [2], in experiment [3], in experiment [4], in experiment [5] and in experiment [6] was inactive. Further, in experiment [7], the result was inactive.
With `CC(N)C12CC3CC(CC(C3)C1)C2` (stereo not given), the outcome in experiment [1], in experiment [2], in experiment [3], in experiment [4], in experiment [5] and in experiment [6] was inactive. Moreover, the result in experiment [7] was inactive.
Consider `COC(=O)C1=C(C)NC(C)=C(C(=O)OC(C)(C)CN(C)CCC(c2ccccc2)c2ccccc2)C1c1cccc([N+](=O)[O-])c1` (stereo not given), for which the result in experiment [1], in experiment [2], in experiment [3], in experiment [4], in experiment [5] and in experiment [6] was inactive. The result in experiment [7] was inactive.
Consider `Cc1c(C)c2c(c(C)c1O)CC[C@@](C)(CCC[C@H](C)CCC[C@H](C)CCCC(C)C)O2`, for which the outcome in experiment [1], in experiment [2], in experiment [3], in experiment [4], in experiment [5] and in experiment [6] was inactive. For the same molecule, the outcome in experiment [7] was inactive.
As to `Cc1cc2c(cc1S(N)(=O)=O)S(=O)(=O)CCC2`, the result in experiment [1], in experiment [2], in experiment [3], in experiment [4], in experiment [5] and in experiment [6] was inactive. Further, the result in experiment [7] was inactive.
Turning to `O=C(O)Cc1ccc(-c2ccccc2)cc1`, the result in experiment [1], in experiment [2], in experiment [3], in experiment [4], in experiment [5] and in experiment [6] was inactive. For the same molecule, the result in experiment [7] was inactive.
`COc1ncnc(NS(=O)(=O)c2ccc(N)cc2)c1OC`: the outcome in experiment [1], in experiment [2], in experiment [3], in experiment [4], in experiment [5] and in experiment [6] was inactive. The outcome in experiment [7] was inactive.
With `Cc1cccn2c(=O)c(-c3nnn[nH]3)cnc12`, the outcome in experiment [1], in experiment [2], in experiment [3], in experiment [4], in experiment [5] and in experiment [6] was inactive. For the same molecule, the result in experiment [7] was inactive.
As to `C#CCOc1ccc2c(C)cc(=O)oc2c1`, the result in experiment [1], in experiment [2], in experiment [3], in experiment [4], in experiment [5] and in experiment [6] was inactive. Further, in experiment [7], the outcome was inactive.
Consider `NC(N)=NN=Cc1c(Cl)cccc1Cl`, for which the outcome in experiment [1], in experiment [2], in experiment [3], in experiment [4], in experiment [5] and in experiment [6] was inactive. Moreover, in experiment [7], the result was inactive.
In the case of `CO/N=C(\C(=O)N[C@@H]1C(=O)N2C(C(=O)O)=C(COC(C)=O)CS[C@H]12)c1csc(N)n1` (stereo in doubt), the outcome in experiment [1], in experiment [2], in experiment [3], in experiment [4], in experiment [5] and in experiment [6] was inactive. In experiment [7], the result was inactive.
On to `Nc1ccc(C(=O)Oc2ccccc2)c(O)c1`, for which the result in experiment [1], in experiment [2], in experiment [3], in experiment [4], in experiment [5] and in experiment [6] was inactive. Moreover, the outcome in experiment [7] was inactive.
On to `COc1ccc(-c2noc(CC(=O)O)c2-c2ccc(OC)cc2)cc1`, for which the result in experiment [1], in experiment [2], in experiment [3], in experiment [4], in experiment [5] and in experiment [6] was inactive. Also, in experiment [7], the outcome was inactive.
As for `O=C(c1ccccc1)c1cccc(O)c1`, the result in experiment [1], in experiment [2], in experiment [3], in experiment [4], in experiment [5] and in experiment [6] was inactive. In addition, the outcome in experiment [7] was inactive.
Regarding `O=C(O)c1nc(=O)[nH]c(=O)[nH]1`, the result in experiment [1], in experiment [2], in experiment [3], in experiment [4], in experiment [5] and in experiment [6] was inactive. In addition, in experiment [7], the result was inactive.
With `CC(=O)O[C@H]1C(=O)[C@@]2(C)[C@H]([C@H](OC(=O)c3ccccc3)[C@]3(O)C[C@H](OC(=O)[C@H](O)[C@@H](NC(=O)c4ccccc4)c4ccccc4)C(C)=C1C3(C)C)[C@]1(OC(C)=O)CO[C@@H]1C[C@@H]2O`, the AC50 in experiment [1] was 0.179 µM (active); in experiment [3], 0.00826 µM (active); in experiment [5], 4.57 µM (active); in experiment [7], 0.00702 µM (active). The molecule was classed as inactive in experiment [2], in experiment [4] and in experiment [6].
Turning to `Nc1ncnc2c1ncn2[C@@H]1O[C@H](COP(=O)(O)OP(=O)(O)OP(=O)(O)O)[C@@H](O)[C@H]1O`, the outcome in experiment [1], in experiment [2], in experiment [3], in experiment [4], in experiment [5] and in experiment [6] was inactive. Further, in experiment [7], the result was inactive.
`S=C1NC=NC2N=CNC12` (stereo not given): the AC50 was 7.37 µM (active) in experiment [1]; 2.33 µM (active) in experiment [2]; 7.71 µM (active) in experiment [3]; 2.3 µM (active) in experiment [4]; 6.33 µM (active) in experiment [5]; 8.02 µM (active) in experiment [7]. For the same molecule, in experiment [6], the molecule was called inactive.
Take `O=C1OC(O)C(C(Cl)Cl)=C1Cl` (stereo not given): the AC50 in experiment [1] was 13.2 µM (active); in experiment [2], 14.6 µM (active); in experiment [3], 13.3 µM (active); in experiment [4], 12.7 µM (active); in experiment [5], 25.6 µM (active). The molecule was classed as inactive in experiment [6] and in experiment [7].
`CCCCCCCCCCCl`: the result in experiment [1], in experiment [2], in experiment [3], in experiment [4], in experiment [5] and in experiment [6] was inactive. In experiment [7], the outcome was inactive.
Take `COc1ccc(C(=O)c2ccc(C)cc2)c(O)c1`: the outcome in experiment [1], in experiment [2], in experiment [3], in experiment [4], in experiment [5] and in experiment [6] was inactive. Moreover, the outcome in experiment [7] was inactive.
For `CC(=O)Oc1ccc(C2(c3ccc(OC(C)=O)cc3)Oc3ccccc3NC2=O)cc1`, the AC50 in experiment [1] is 2.17 µM (active); in experiment [5], 6.63 µM (active). For the same molecule, the molecule was classed as inactive in experiment [2], in experiment [3], in experiment [4], in experiment [6] and in experiment [7].
Consider `c1ccc(-n2cnnn2)cc1`, for which the outcome in experiment [1], in experiment [2], in experiment [3], in experiment [4], in experiment [5] and in experiment [6] was inactive. In addition, in experiment [7], the result was inactive.
For `Nc1ccn([C@@H]2O[C@H](CO)[C@@H](O)C2(F)F)c(=O)n1`, the AC50 was 0.176 µM (active) in experiment [1], 0.181 µM (active) in experiment [3], 0.26 µM (active) in experiment [5] and 0.188 µM (active) in experiment [7]. Moreover, the outcome in experiment [2], in experiment [4] and in experiment [6] was inactive.
With `N[C@H](CC(=O)O)C(=O)O`, the outcome in experiment [1], in experiment [2], in experiment [3], in experiment [4], in experiment [5] and in experiment [6] was inactive. Besides, in experiment [7], the outcome was inactive.
With `Nc1cc(C(Cl)=C(Cl)Cl)c(S(N)(=O)=O)cc1S(N)(=O)=O`, the outcome in experiment [1], in experiment [2], in experiment [3], in experiment [4], in experiment [5] and in experiment [6] was inactive. Further, in experiment [7], the result was inactive.

Usually AC50 stands for the midpoint of the concentration-response curve, whichever way the signal moves.

The values are drawn from PubChem BioAssay (EPA / NIEHS).
